Assay [1] has as its target Peroxisome proliferator-activated receptor gamma (Homo sapiens) (UniProt P37231). In words: qHTS assay for small molecule agonists of peroxisome proliferator-activated receptor gamma signaling (AID 588536; active = well fitted curve in the direction sought with a large enough effect in the signal ratio, with a control signal flat, not every such curve was filed as active; the % refers to the signal ratio;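 note: 0% = DMSO basal wells and 100% = rosiglitazone at 2 µM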). In short, it runs like this:
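Using GeneBLAzer HEK293 cells, response was quantified by CCF4 fluorescence and normalized between basal DMSO (0%) and rosiglitazone 2 uM (100%); curves yielded half-maximal stimulation concentration and efficacy.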

The target is the same in assay [2]. In words: qHTS assay for small molecule antagonists of peroxisome proliferator-activated receptor gamma signaling (AID 588537; active = well fitted inhibition curve with a large enough effect in the signal ratio, with a control signal flat, not every such curve was filed as active; the % refers to the signal ratio;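 note: reporter cells co-stimulated with 50 nM rosiglitazone agonist during compound treatment; % of control where 0% means no effect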). Summed up:
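Compounds are tested as concentration series for inhibition of rosiglitazone-driven (50 nM) reporter expression in GeneBLAzer PPAR-gamma-UAS-bla HEK293 cells. After 16 h at 37 C, CCF4 substrate is added for 2 h at room temperature and blue/green fluorescence is measured.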

For assay [3], the target named is Vitamin D3 receptor (Homo sapiens) (UniProt P11473). Nature of the assay: qHTS assay for small molecule antagonists of vitamin D receptor signaling (AID 588541; calls by dose curve;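 note: receptor activated by calcitriol during compound treatment; series mostly up to about 77 µM; % is set by controls: 0 for no effect and ±100 for the full control effect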). Summed up: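 VDR-UAS-bla HEK293T cells (2000/well, 2% charcoal-stripped FBS) were treated with titrated compounds plus 1-alpha,25-dihydroxyvitamin D3 (50 nM or 3 nM final) for 16 h at 37 C. CCF4 beta-lactamase fluorescence was read; Hill fits gave IC50.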
For orientation: In qHTS, concentration-response curves come from the screen itself.

For assay [4] the target is unchanged. Nature of the assay: qHTS assay for small molecule agonists of vitamin D receptor signaling (AID 588543; calls by dose curve;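 note: 0% = DMSO basal and 100% = reference agonist control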). Summed up:
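Reporter cells (HEK293T, VDR-UAS-bla) were seeded in medium with 2% charcoal-stripped serum and incubated 5 h, then compounds in concentration series were added for 16 h at 37 °C. Stimulation was scaled between DMSO basal and 50 nM 1α,25-dihydroxyvitamin D3.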

A short description of assay [5]: qHTS assay for small molecule agonists of retinoid X receptor alpha signaling (AID 588544; calls by dose curve;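 for activation: 0% = DMSO basal wells and 100% = reference agonist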). Particulars: HEK293T RXRa-UAS-bla, beta-lactamase reporter, 18 h; 530 nm emission.
Assay [6] has as its target Retinoic acid receptor RXR-alpha (Homo sapiens) (UniProt P19793). The assay is described as above.
Assay [7] addresses Thyroid hormone receptor beta (Homo sapiens) (UniProt P10828). Nature of the assay: qHTS assay for small molecule agonists of thyroid hormone receptor beta signaling (AID 588545; calls by dose curve). Summed up: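 HEK 293 TR-UAS-bla; agonist mode; 18 hrs, 37 C; CCF4, ex 405/em 460 and 530 nm; norm. T3 10 nM = 100%, DMSO = 0%; Hill fit → EC50, efficacy.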
A short description of assay [8]: qHTS assay for small molecule activators of the p53 signaling pathway (AID 651743; active = well fitted activation curve with a large enough effect in the signal ratio, not every such curve was filed as active; the % refers to the signal ratio; note: series mostly up to about 92 µM; % of control where 0% means no effect). Particulars: HCT-116 p53RE-bla, beta-lactamase FRET ratio, 16 h; activation: stronger effect = higher value. In short, it runs like this:
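Agonist-mode quantitative HTS in HCT-116 cells carrying a p53-response-element beta-lactamase reporter; 16 h compound treatment at 37 C, then FRET substrate loading for 2 h at room temperature and fluorescence read.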

Assay [9] in a line: qHTS assay for small molecule activators of the nuclear factor-kappa B (NF-kB) signaling pathway (AID 651749; active = well fitted activation curve with a large enough effect in the signal ratio; the % refers to the signal ratio; note: series mostly up to about 77 µM; % of control where 0% means no effect). Particulars: NF-kB-bla ME-180 cells, beta-lactamase FRET ratio, 16 h; activation: stronger effect = higher value. Summed up:
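Human ME-180 cervical cells with an NF-kB-bla construct; compounds added via 23 nL pin transfer, DMSO as vehicle; incubation 16 hr. Reporter activity measured by FRET disruption.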

A short description of assay [10]: qHTS assay for environmental chemicals that activate the Aryl hydrocarbon Receptor (AhR) signaling pathway (AID 651777). Note: % of control where 0% means no effect; nearly all actives have a fitted effect of over 15% in size. Particulars: 1A2-DRE human hepatoma cells, luciferase, 24 h; activation: stronger effect = higher value. Summed up: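 Quantitative HTS in stably transfected human liver-derived cells whose luciferase gene sits downstream of the CYP1A2 promoter and dioxin response element. After 24 hr exposure at 37 C, One-Glo luminescence was measured.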

Assay [11] has as its target Peroxisome proliferator-activated receptor alpha (Homo sapiens) (UniProt Q07869). In words: qHTS assay for small molecule agonists of the peroxisome proliferator-activated receptor alpha (PPARalpha) signaling pathway (AID 651778). Note: % of control where 0% means no effect. Particulars: PathHunter PPARalpha complementation, chemiluminescence, 6 h; max response: stronger effect = higher value. In short, it runs like this: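 Cells plated at 2,000/well and held overnight at 37 C, 5% CO2, then compound added by pin tool for 6 hr; after PathHunter detection reagent and 60 min at room temperature, chemiluminescence from enzyme complementation was read.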

A short description of assay [12]: qHTS assay for small molecule agonists of the antioxidant response element (ARE) signaling pathway measured by Nrf2-dependant transcriptional activity (AID 720636; active = well fitted curve in the direction sought with a large enough effect in the repeat runs; an effect the other way counts as inactive or inconclusive; note: potency is the fitted concentration of half-maximal effect; for activation: % of control where 0% means no effect). Summed up: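 Quantitative HTS format in HepG2 cells stably expressing an ARE-luciferase reporter; 16 hr compound treatment at 37 C, luciferase signal detected with ONE-Glo.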
Assay [13] in a line: qHTS assay for small molecule agonists of the antioxidant response element (ARE) signaling pathway measured by Nrf2-dependant transcriptional activity - cell viability counter screen (AID 720653; active = well fitted curve in the direction sought with a large enough effect in the repeat runs; an effect the other way counts as inactive or inconclusive; note: % is set by controls: 0 for no effect and ±100 for the full control effect). Particulars: ARE-bla HepG2 viability, CellTiter-Glo ATP luminescence, 16 h; max response: stronger effect = lower value. In short, it runs like this:
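ARE-bla HepG2 cells (2,000/well) rested 5 hrs at 37C/5% CO2, then exposed to compounds in DMSO for 16 hrs. Viability was read in the same wells as intracellular ATP by luminescence, 30 min at room temperature after reagent addition.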

The target in assay [14] is Nuclear receptor subfamily 1 group I member 2 (Rattus norvegicus) (UniProt Q9R1A7). In words: qHTS assay for small molecule activators of the rat pregnane X receptor (rPXR) signaling pathway (AID 651751; call rule not given here; note: 0% is about no effect). Particulars: rPXR reporter cells, luciferase (One-Glo), 24 h.
A short description of assay [15]: qHTS assay for small molecule activators of the human pregnane X receptor (PXR) signaling pathway (AID 720659; call rule not given here; note: 0% is about no effect).
Assay [16] in a line: qHTS assay for small molecule antagonists of peroxisome proliferator-activated receptor delta signaling (AID 588535).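 Note: cells co-treated with a PPAR-delta agonist as stimulator during compound exposure.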 Particulars: HEK293T PPARd-UAS-bla, beta-lactamase FRET ratio, 18 h; 460 nm channel. In short, it runs like this:
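Inhibition of PPAR-delta response element-driven beta-lactamase expression is measured in HEK293T cells exposed to a compound titration series for 18 hrs at 37 C. Half-maximal inhibition comes from Hill equation fitting.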

Assay [17] in a line: qHTS assay for small molecule antagonists of retinoid X receptor alpha signaling (AID 588546; active = well fitted inhibition curve with a large enough effect in the signal ratio, with a control signal flat, not every such curve was filed as active; the % refers to the signal ratio;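 note: cells stimulated with 9-cis-retinoic acid as agonist; % is set by controls: 0 for no effect and ±100 for the full control effect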). Particulars: HEK293T RXRa-UAS-bla, beta-lactamase ratio, antagonist mode; measured here: W530 green channel, cytotoxicity proxy. Summed up:
(§1)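 Beta-lactamase reporter inhibition, read as CCF4 fluorescence ratio (ex 405, em 460/530 nm) after 2 h at RT. HEK293T UAS-bla cells, 2500/well, were stimulated with 9-cis-RA at 500 or 100 nM final alongside test compound for 18 h at 37 C.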

The target of assay [18] is Retinoic acid receptor RXR-alpha (Homo sapiens) (UniProt P19793). The description is as above. Particulars: HEK293T RXRa-UAS-bla, beta-lactamase ratio, antagonist mode. Summed up: as §1
Assay [19] in a line: qHTS assay for cell viability of HEK293 cells (AID 743288). Note: % is set by controls: 0 for no effect and ±100 for the full control effect; nearly all actives have a fitted effect of over 50% in size. Particulars: ATP luminescence (CellTiter-Glo), 18 h; max response: stronger effect = lower value. Summed up: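 Viable-cell counts were inferred from luciferase-based ATP content in HEK293 cells seeded at 2,000/well, pre-incubated ≥5 h, then dosed with DMSO-solubilised compounds for 18 h at 37 C.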
A short description of assay [20]: qHTS assay for cell viability of the p53RE-bla HCT-116 cell line (AID 743292). Note: % is set by controls: 0 for no effect and ±100 for the full control effect; nearly all actives have a fitted effect of over 55% in size. In short, it runs like this: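 Viability of compound-treated p53RE-bla HCT-116 cells is taken from ATP-dependent luciferase luminescence. Treatment lasts 16 h at 37 C after a 5 h settling period; detection follows 30 min at room temperature.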

Results filed as inconclusive are left out. Calls of active or inactive are those of the source. Unless noted, calls come from the whole dose curve; as a rule, active = well fitted curve in the direction sought with a large enough effect; inconclusive = small, poorly fitted or top-dose-only effect, or another doubt; inactive = no such curve, though single readings can be large; an effect the other way counts as inactive or inconclusive.

Retinoic acid receptor RXR-alpha (Homo sapiens), sequence (P19793 whole entry, looked up): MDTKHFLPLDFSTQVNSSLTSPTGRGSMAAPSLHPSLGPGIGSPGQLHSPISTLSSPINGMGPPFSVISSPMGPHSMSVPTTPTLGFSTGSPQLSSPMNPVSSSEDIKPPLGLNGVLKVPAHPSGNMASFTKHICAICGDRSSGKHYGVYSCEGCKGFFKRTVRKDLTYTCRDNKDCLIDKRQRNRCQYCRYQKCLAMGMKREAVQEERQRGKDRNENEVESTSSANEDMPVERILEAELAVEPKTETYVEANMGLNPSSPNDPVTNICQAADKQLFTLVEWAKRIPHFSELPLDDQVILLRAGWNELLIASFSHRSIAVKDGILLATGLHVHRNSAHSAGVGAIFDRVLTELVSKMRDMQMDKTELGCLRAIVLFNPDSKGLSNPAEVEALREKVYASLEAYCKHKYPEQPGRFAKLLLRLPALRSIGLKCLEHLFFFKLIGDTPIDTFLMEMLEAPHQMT
Peroxisome proliferator-activated receptor alpha (Homo sapiens), sequence (Q07869 whole entry, looked up): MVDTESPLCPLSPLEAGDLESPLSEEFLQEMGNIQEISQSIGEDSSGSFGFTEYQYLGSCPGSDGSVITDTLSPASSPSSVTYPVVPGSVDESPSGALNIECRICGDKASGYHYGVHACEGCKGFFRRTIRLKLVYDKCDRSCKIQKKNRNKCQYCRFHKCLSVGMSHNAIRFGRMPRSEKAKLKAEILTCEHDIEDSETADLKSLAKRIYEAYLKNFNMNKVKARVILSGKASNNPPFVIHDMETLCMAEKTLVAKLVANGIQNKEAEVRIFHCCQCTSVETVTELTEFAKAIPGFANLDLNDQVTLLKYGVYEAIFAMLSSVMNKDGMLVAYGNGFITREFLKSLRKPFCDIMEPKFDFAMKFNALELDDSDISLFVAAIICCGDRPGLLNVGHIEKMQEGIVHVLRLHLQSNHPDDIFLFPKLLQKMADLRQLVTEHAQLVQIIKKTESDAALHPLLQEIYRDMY
Thyroid hormone receptor beta (Homo sapiens), sequence (P10828 whole entry, looked up): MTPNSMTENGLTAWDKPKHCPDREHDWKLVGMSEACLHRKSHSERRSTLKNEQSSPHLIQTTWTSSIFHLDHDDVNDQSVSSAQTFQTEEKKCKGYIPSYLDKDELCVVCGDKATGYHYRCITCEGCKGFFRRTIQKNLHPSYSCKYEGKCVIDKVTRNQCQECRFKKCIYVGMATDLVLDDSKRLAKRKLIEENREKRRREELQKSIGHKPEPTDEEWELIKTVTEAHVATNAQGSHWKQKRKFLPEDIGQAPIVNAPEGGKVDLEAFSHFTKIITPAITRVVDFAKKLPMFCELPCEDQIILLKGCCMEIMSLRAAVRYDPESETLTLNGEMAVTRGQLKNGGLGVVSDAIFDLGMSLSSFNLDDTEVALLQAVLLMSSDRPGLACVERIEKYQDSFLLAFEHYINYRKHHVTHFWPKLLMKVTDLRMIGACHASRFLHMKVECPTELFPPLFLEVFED
Nuclear receptor subfamily 1 group I member 2 (Rattus norvegicus), sequence (Q9R1A7 whole entry, looked up): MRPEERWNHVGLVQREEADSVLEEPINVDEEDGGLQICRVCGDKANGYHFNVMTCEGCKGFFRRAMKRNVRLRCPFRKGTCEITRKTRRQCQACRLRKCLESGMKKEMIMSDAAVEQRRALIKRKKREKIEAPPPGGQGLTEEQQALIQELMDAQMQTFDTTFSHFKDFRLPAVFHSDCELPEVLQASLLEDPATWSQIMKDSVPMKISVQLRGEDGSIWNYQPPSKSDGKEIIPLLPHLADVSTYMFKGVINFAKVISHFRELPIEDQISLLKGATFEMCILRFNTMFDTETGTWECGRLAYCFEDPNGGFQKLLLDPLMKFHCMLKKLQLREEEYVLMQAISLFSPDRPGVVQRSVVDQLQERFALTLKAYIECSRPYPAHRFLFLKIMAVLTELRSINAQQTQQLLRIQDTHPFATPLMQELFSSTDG
Peroxisome proliferator-activated receptor gamma (Homo sapiens), sequence (P37231 whole entry, looked up): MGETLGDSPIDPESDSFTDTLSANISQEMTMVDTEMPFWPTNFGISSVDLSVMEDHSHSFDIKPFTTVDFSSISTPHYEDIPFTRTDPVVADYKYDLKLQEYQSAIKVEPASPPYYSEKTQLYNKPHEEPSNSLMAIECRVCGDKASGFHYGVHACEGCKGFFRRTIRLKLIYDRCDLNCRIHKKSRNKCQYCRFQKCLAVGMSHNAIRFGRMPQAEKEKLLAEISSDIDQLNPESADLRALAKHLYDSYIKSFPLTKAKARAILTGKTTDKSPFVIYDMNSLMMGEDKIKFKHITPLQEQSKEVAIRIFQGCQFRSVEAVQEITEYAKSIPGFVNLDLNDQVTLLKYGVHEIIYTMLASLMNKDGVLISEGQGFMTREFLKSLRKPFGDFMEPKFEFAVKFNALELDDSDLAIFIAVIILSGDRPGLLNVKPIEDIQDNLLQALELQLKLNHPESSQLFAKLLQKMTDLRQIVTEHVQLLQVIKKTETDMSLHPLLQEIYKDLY
Vitamin D3 receptor (Homo sapiens), sequence (P11473 whole entry, looked up): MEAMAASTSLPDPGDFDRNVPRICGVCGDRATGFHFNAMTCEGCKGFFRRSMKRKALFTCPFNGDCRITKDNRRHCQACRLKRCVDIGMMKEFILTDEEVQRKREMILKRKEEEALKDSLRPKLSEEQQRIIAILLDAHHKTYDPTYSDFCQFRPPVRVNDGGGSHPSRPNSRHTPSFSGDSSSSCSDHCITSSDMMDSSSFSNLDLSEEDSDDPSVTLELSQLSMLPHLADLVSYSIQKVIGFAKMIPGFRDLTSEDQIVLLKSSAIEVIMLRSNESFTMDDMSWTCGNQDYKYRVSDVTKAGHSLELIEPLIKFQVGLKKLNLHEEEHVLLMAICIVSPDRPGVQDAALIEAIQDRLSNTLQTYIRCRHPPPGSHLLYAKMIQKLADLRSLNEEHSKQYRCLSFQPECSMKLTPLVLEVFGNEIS

For `CCC(=O)C1C(=O)CC(C(=O)O)CC1=O` (centres undefined), the compound was called inactive in assay [1], in [4] and in assay [15]. Also, the Potency result in assay [2], in [3], in assay [6], in assay [7] and in assay [12] was “inactive” each time. The max response in assay [5] was -10.4%; in assay [11], 1.2% (inactive); in assay [13] it was 14.2% (inactive); in assay [14], -8.49% (inactive). Further, the values for the activation in assay [8], in [9] and in [10] were 2.03% (inactive), 0.776% (inactive) and -0.512% (inactive), respectively.
Take `CC(C)(C)c1n[nH]c(=O)n(N)c1=O`: the max response in [16] is -9.84%; in assay [5], -20%; in assay [17], -5.34%; in assay [18], -3.59% (inactive); in [11], 0.89% (inactive); in [13], -8.89% (inactive). Moreover, the max response in assay [19] is -15.1% (inactive); in assay [14], 8.96% (inactive). The outcome in assay [1], in assay [4] and in assay [15] was inactive. In addition, the Potency result in assay [2], in assay [3], in assay [6], in [7], in assay [12] and in assay [20] was “inactive” each time. Moreover, the activation is 1.96% (inactive) in [8], 0.103% (inactive) in assay [9] and -0.927% (inactive) in [10].
Turning to `Oc1ccc2ccccc2c1N=Nc1ccccc1`, the call in [1] was inactive. The Potency result in assay [7] and in assay [20] was “inactive” throughout. Also, the max response in assay [17] was -13.8%; in assay [18], -15.2% (inactive); in assay [11] it was 0.672% (inactive); in assay [13], -25.3% (inactive); in assay [19] it was -20.8% (inactive); in assay [14] it was 5.24% (inactive). Further, in [9], the activation is 0.732% (inactive). Moreover, in [12], the Potency is 9.69 µM (active).
As for `CC(=O)OC1CCC(C(C)(C)C)CC1` (centres undefined), the max response is -10.4% in [16]; -2.86% in [5]; -1.04% in [17]; -0.283% (inactive) in [11]; 0.584% (inactive) in assay [13]; -10.3% (inactive) in assay [19]. For the same compound, the max response in [14] was 4.95% (inactive). Besides, the Potency entry in assay [3], in assay [6], in assay [7], in assay [12] and in assay [20] was “inactive” throughout. In addition, the result in assay [4] and in assay [15] was inactive. The activation in assay [8] is -2.06% (inactive); in assay [10] it was 3.13% (inactive).
For `NCCCCCCCCCCC(=O)O`, the max response in assay [16] is 0.715%; in [5], -7.72%; in [11], -1.64% (inactive); in assay [13], -2.31% (inactive); in [19] it was -12% (inactive); in [14] it was 1.01% (inactive). Also, the result in assay [1] and in [4] was inactive. The Potency result in assay [2], in assay [3], in [6] and in assay [20] was “inactive” throughout. In addition, the activation is 0.322% (inactive) in assay [8], -0.282% (inactive) in [9] and 6.19% (inactive) in assay [10].
With `CCCCOC(=O)c1ccccc1`, the max response in [16] is 0.0882%; in [5], -7.9%; in assay [17], -1.79%; in [18], 3.76% (inactive); in assay [11] it was -1.04% (inactive); in [13], 21.3% (inactive). Besides, the values for the max response in [19] and in [14] were -6.32% (inactive) and -2.16% (inactive), respectively. Besides, the Potency entry in assay [2], in assay [3], in assay [6], in assay [12] and in assay [20] was “inactive” throughout. For the same compound, the compound was called inactive in assay [4] and in assay [15]. Also, the activation is -4.18% (inactive) in assay [8] and 0.836% (inactive) in assay [9].
